Bioassay records (PubChem)
Rows were chosen to be rich in hits. Some 12% of all compounds tested hit in one or more screens of this group.
WT yeast gro inh: growth inhibition of WT strain, primary screen, mitochondrial fusion inhibitor project, WT and mutant strains, chemical genetic; mitochondrial fusion phenotypic screen; inhibition, % at 10 µM; actives 2.1% (n = 190,000); in the data active = inhibition above about 58%; tested in S. cerevisiae
CHOP inh: inhibitors of CHOP promoter induction, primary screen, cell-based, unfolded protein response, luciferase reporter | CHO-K1 CHOP-promoter luciferase, tunicamycin-induced, 15-18 h | inhibition, % at 10 µM | actives 3.8% (n = 220,000);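 active = compounds that reduced the stress-induced luciferase reporter signal by more than about 70% of percent inhibition, limit read from the data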
Lmaj promast: Leishmania major promastigote growth inhibition, primary screen; Leishmania major promastigotes, resazurin fluorescence viability; actives 9% (n = 200,000); inhibition, % at 10 µM; AID 1063, 2008; in the data active = inhibition above about 50%;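 also: promastigotes grown with compound for 44 hours at 28 °C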
Arbovirus inh: antivirals against arbovirus infection, primary screen, cell-based, full library, 10K replicate subset. arbovirus infection cell-based antiviral screen. inhibition, % at 10 µM. actives 0.37% (n = 200,000). AID 1251, 2008; in the data active = inhibition above about 30%
Large screens that a line does not name were inactive.

COc1ccc(CCN(C(=O)C(F)(F)F)C(C(=O)NC2CCCCC2)c2ccc(C)s2)cc1OC (centres undefined)	none
CCN1CCN(CCCN(Cc2ccco2)C(=S)Nc2ccc(Cl)c(C)c2)CC1	none
O=C(/C=C/c1ccc(Cl)cc1)NC(=S)NN1CCCCC1c1cccnc1 (centres undefined)	WT yeast gro inh 66.4, Lmaj promast 90.7
CCOc1ccc(NC(=O)/C(C#N)=C/c2ccc(N3CCCC3)c(C)c2)cc1	CHOP inh 101
c1cc(CNC2C3CC4CC(C3)CC2C4)ccn1 (centres undefined)	Lmaj promast 82.8
CCCN1CCCc2cc(CN)ccc21	Lmaj promast 100
Cc1cc(C)c2cc3c(N)c(C(=O)N4CCOCC4)sc3nc2c1	none
CCc1ccc(/C=C2\SC(=S)N(CCC(=O)NC3=NCCS3)C2=O)cc1	CHOP inh 88
CCCCNc1oc(-c2ccc(OC)cc2)nc1S(=O)(=O)c1ccccc1	CHOP inh 72 (no result: WT yeast gro inh)
O=C1N/C(=N\N=C\c2cccs2)SC1Cc1ccc(Cl)cc1Cl (centres undefined)	none
CN(C(=O)CSc1nnc(-c2ccc(F)cc2)c2ccccc12)C1CCS(=O)(=O)C1 (centres undefined)	none
CCC(C)NC(=S)N1CCN(C(c2ccccc2)c2ccccc2)CC1 (centres undefined)	WT yeast gro inh 69.2
Cc1cc(C(=O)COC(=O)Cc2n[nH]c(=O)c3ccccc23)c(C)n1-c1ccc2c(c1)OCO2	CHOP inh 85
O=[N+]([O-])c1nn(-c2ccc3c(c2)OCCO3)n(O)c1=NC1CCCCC1	CHOP inh 87, Lmaj promast 70
CN=C(Nc1cccc(OC)c1)SC1CC(=O)N(c2ccc(C(=O)O)cc2)C1=O (centres undefined)	none
O=C(N/N=C/c1cc(Br)c(Br)s1)c1ccncc1	Lmaj promast 98.5
O=C(NCCc1ccccc1)c1cc(S(=O)(=O)N2CCOCC2)ccc1F	none
COC(=O)c1c(NC(=O)C(Cl)Cl)sc2c1C(C(=O)OC)CC2 (centres undefined)	CHOP inh 80 (no result: WT yeast gro inh, Lmaj promast, Arbovirus inh)
CCOC(=O)C1=C(C)N=c2s/c(=C3/C(=O)Nc4ccccc43)c(=O)n2C1c1ccc(C)cc1 (centres undefined)	Lmaj promast 54
Cc1ccc(N2CCN(C(=O)c3ccccc3Br)CC2)c(C)c1	CHOP inh 87
Cc1cccc(/C=C2/SC(=O)N(Cc3ccccc3)C2=O)n1	CHOP inh 93 (no result: WT yeast gro inh)
Cc1ccc(C(=O)NC(NCc2ccco2)C(Cl)(Cl)Cl)cc1 (centres undefined)	Lmaj promast 59.6
O=C1CC(C2CCCO2)C(=O)N1c1ccc(Cl)c(Cl)c1 (centres undefined)	none
COc1ccc(C/C(N)=N/OC(=O)c2cccc([N+](=O)[O-])c2)cc1	Lmaj promast 63
COc1ccccc1Nc1ncnc2ccc(C)cc12	Lmaj promast 71
NNC(=O)c1ccc(COc2ccc3c(c2)CCC3)cc1	none
O=C(N/N=C/c1c[nH]c2ccc(Br)cc12)c1ccncc1	none
COC(=O)c1c(NC(=O)CSc2nc3ccccc3c(=O)n2-c2ccccc2)sc(C)c1C	Lmaj promast 99.4
O=C(Nc1ccc2oc(-c3ccccc3Cl)nc2c1)c1ncn[nH]1	Lmaj promast 94
CCCN(Cc1ccccc1)C(=S)Nc1ccc(F)cc1	none
O=C(CN1CCOCC1)N/N=C/C(Br)=C\c1ccccc1	none
CCCc1cc(=O)[nH]c(SCC(=O)c2ccc3c(c2)OCCO3)n1	Lmaj promast 60.9
Cc1ccccc1-c1nc(CN2CCC(C(=O)NC3CCN(Cc4ccccc4)CC3)CC2)c(C)o1	Lmaj promast 100 (no result: CHOP inh)
CN(C)C(=O)c1nc2ccccc2s1	none
CCC1CCCCN1C(=O)c1sc2ncnc(N(CC)CC)c2c1C (centres undefined)	none
CCc1ccc(NC(=O)c2cnc(N3CCN(c4ccccn4)CC3)c3ccccc23)cc1	CHOP inh 75, Lmaj promast 82
CN1OC(COC(=O)c2ccc(Cl)cc2Cl)CC1c1ccccc1 (centres undefined)	none
CC(=O)N1N=C(c2ccc(Cl)cc2)OC1c1ccc(C(C)C)cc1 (centres undefined)	none
N/C(=N\OC(=O)c1ccccc1Cl)c1ccncc1	none
O=C(NCc1ccccc1)N1CCN(c2ccc(F)cc2)CC1	none
COC(=O)c1sccc1NC(=S)N1CC(C)CC(C)C1 (centres undefined)	CHOP inh 92.9
O=C(CCN1CCc2ccccc2C1)Nc1ccccc1F	none
COc1ccc(/C=C/C(O)=C(\C#N)c2nnc(N3CCOCC3)n2-c2ccccc2)cc1OC	none
Cc1cccc(N2CCN(C(=O)Cc3cn(C)c4ccccc34)CC2)c1C	CHOP inh 82
COc1cc(-c2[nH]ncc2CN2CCN(Cc3cccs3)CC2)cc(OC)c1OC	none
CC1CCN(Cc2c(O)ccc3c(=O)c(-c4nc5ccccc5s4)c(N)oc23)CC1	Lmaj promast 60
CC(C)(C)NC(=O)C(c1ccsc1)N(CCc1ccccc1)C(=O)Cn1nnc2ccccc21 (centres undefined)	CHOP inh 95
CC(C)Nc1nc(Oc2ccc(=O)n(-c3ccccc3)n2)nc(N(C)C)n1	none (no result: WT yeast gro inh, Lmaj promast, Arbovirus inh)
CN(C)C(=O)COc1ccc(Oc2ccccc2)cc1	none
CSc1cccc(NC(=O)C2CCN(C(=O)c3ccccc3C)CC2)c1	none
C=CCSc1nnc(CC(OC)OC)n1-c1ccccc1	none
Clc1ccc(CN(Cc2ccc(Cl)cc2)c2nn[nH]n2)cc1	Arbovirus inh 38.3
Cc1ccccc1-c1ncc(CN2CCC(CO)(CCCc3ccccc3)CC2)cn1	WT yeast gro inh 86.6
Cc1cc(C)c2nc(NNC(=O)c3ccc(S(=O)(=O)N4CCCCC4)cc3)sc2c1	Lmaj promast 89.1
CC(=O)C1=C(C)NC(SCC(=O)Nc2nc3ccccc3s2)=C(C#N)C1c1ccc(Cl)cc1 (centres undefined)	CHOP inh 85
COc1cccc(NC(=O)N(CCCN2CCOCC2)C(C)c2cc3cccc(OC)c3o2)c1 (centres undefined)	none
CC(=O)N1N=C(c2ccc(C)o2)CC1c1cccc(F)c1 (centres undefined)	none
CCOC(=O)c1c(NC(=O)C(Sc2ccccc2)c2ccccc2)sc(C(=O)N(C)C)c1C (centres undefined)	Lmaj promast 98
C=CCNC(=O)CN(c1ccc(F)c(Cl)c1)S(C)(=O)=O	CHOP inh 79.3
Cc1ccn(S(=O)(=O)c2ccc(C(C)(C)C)cc2)n1	Lmaj promast 71
CCOC(=O)C1(Cc2ccc(Cl)cc2)CCN(C(=O)c2cscn2)CC1	none
COc1ccc(C(=O)CCNc2ccc(F)cc2)cc1	none (no result: WT yeast gro inh, Lmaj promast, Arbovirus inh)
O=C1NCCN1CCNS(=O)(=O)c1ccc2ccccc2c1	none
O=C(c1ccc(NC(=S)Nc2ccc(Cl)c(Cl)c2)cc1)N1CCCC1	WT yeast gro inh 80.5
COc1cccc(C(=O)N2CCN(S(=O)(=O)Cc3ccccc3)CC2)c1OC	none
O=C(c1cc(Cl)ccc1[N+](=O)[O-])n1cnc2ccccc21	Lmaj promast 55
Cc1cccc(NS(=O)(=O)c2ccc3c(c2)OCCO3)c1	Lmaj promast 74
N#Cc1ccc(OCC(=O)n2cc(C(=O)c3cc(Cl)cc(Cl)c3O)cn2)cc1	none (no result: WT yeast gro inh, Lmaj promast, Arbovirus inh)
CCCCCCCCNC(=O)c1ccc(C)cc1	none
CS(=O)(=O)N(CCc1ccccc1)CC(=O)NCC1CCCO1 (centres undefined)	none
CCOC(=O)N1CCN(S(=O)(=O)c2ccc(C(=O)NNc3nc4c(C)cccc4s3)cc2)CC1	none
CC(=O)c1ccc(OCCn2cnc3ccccc32)cc1	Lmaj promast 51
O=C(NC1CCCCC1)N(C1=NCCCCC1)c1ccc(Br)cc1	none
CC(=O)Nc1ccc(C(=O)OCC(=O)NCc2ccccc2)cc1	none
Cc1sc2nc(CN3CCCC3)nc(Cl)c2c1C	Lmaj promast 86
